Data on 23 molecules can be found in PubChem BioAssay (NCATS).

Structures are written as SMILES. Records with an inconclusive call do not appear. Unmarked numbers belong to inactive results. Activity calls are given as the source filed them. Calls come from the whole dose curve; as a rule, active = well fitted inhibition curve with a large enough effect; inconclusive = small, poorly fitted or top-dose-only effect; inactive = no such curve, though single readings can be large or run the other way. Where a SMILES comes first, the peptide text is derived from it. The star is where a group is joined. AFC = O=c1cc(C(F)(F)F)c2ccc(N*)cc2o1

Experiment [1] concerns Zika virus NS2B-NS3 protease (unlinked complex). Briefly: Primary screen GU Rhodamine qHTS for Zika virus inhibitors: Unlinked NS2B-NS3 protease assay (AID 1347159). Note: nearly all actives have a fitted effect of over 60% in size. The conditions noted are these: Recombinant ZIKV NS2B-NS3 protease, Rhodamine110 substrate fluorescence; series mostly up to 107 µM. In short, it runs like this: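 Buffer 10 mM Tris-HCl pH 8.0, 0.01% Tween 20. Unlinked protease 25 nM; compound preincubation 15 min, RT, protected from light. Substrate Rhod110, 1.5 microM; ~15% conversion in 15 min.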

In experiment [2] the test system is Zika virus NS2B-NS3 protease (linked construct). Kind of experiment: Primary screen NINDS Rhodamine qHTS for Zika virus inhibitors (AID 1347160). Note: nearly all actives have a fitted effect of over 55% in size. The conditions noted are these: purified NS2B-NS3 protease, Rhodamine110 substrate fluorescence; series mostly up to 57.1 µM. The gist of the method:
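Aprotinin served as in-plate control. Conditions: 25 nM linked NS2B-NS3, pH 8.0 Tris buffer, titrated compounds, 15 min preincubation and 15 min reaction with 1.5 microM Rhod110 substrate at room temperature.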
In general terms: qHTS replaces the single test concentration by a dilution series.
% is set by controls: 0 for no effect and ±100 for the full control effect.

`CC1(C)C(O)CCC2(C)C1C(O)C=C1COC(=O)C12O` (stereo unspecified): the Potency result in experiment [1] and in experiment [2] was “inactive” each time.

Take `CC1CCC2(C(=O)OC3OC(CO)C(O)C(O)C3O)CCC3(C)C(=CCC4C5(C)CC(O)C(O)C(C)(C(=O)O)C5CCC43C)C2C1(C)O` (stereo unspecified): the Potency entry in experiment [1] and in experiment [2] was “inactive” throughout.

For `O=C(O)C[C@H](O)C[C@H](O)/C=C/c1c(C2CC2)nc2ccccc2c1-c1ccc(F)cc1`, the Potency entry in experiment [1] and in experiment [2] was “inactive” each time.

Consider `COC(=O)C1=CO[C@@H](O[C@@H]2O[C@H](COC(=O)/C=C/c3cc(OC)c(O)c(OC)c3)[C@@H](O)[C@H](O)[C@H]2O)[C@@H]2C(CO)=CC[C@H]12`, for which the Potency entry in experiment [1] and in experiment [2] was “inactive” in each case.

As to `CC(C#N)C(C)O[C@@H]1O[C@H](CO)[C@@H](O)[C@H](O)[C@H]1O` (stereo partly specified), the Potency entry in experiment [1] and in experiment [2] was “inactive” in each case.

For the molecule `CCn1nnnc1NCc1ccc(C(C)C)cc1`, the Potency result in experiment [1] and in experiment [2] was “inactive” in each case.

`CC(C)(O)C1CCC2(C)C3C(O)C4C(C13)C42CO` (stereo unspecified): the Potency result in experiment [1] and in experiment [2] was “inactive” each time.

For the molecule `CC(=O)N[C@H]1CCN(c2ccc(C3=NOC(CN[S+](=O)([O-])C(C)C)C3)cc2F)C1` (stereo partly specified), the Potency result in experiment [1] and in experiment [2] was “inactive” each time.

For the molecule `C=C1C2(CCC(=O)OC2(C)C)CC(OC(=O)/C(C)=C/C)C2(C)C13OC14C(=O)OC(C)(C(=O)C12C(=O)OC4C)C3OC(C)=O` (stereo unspecified), the Potency result in experiment [1] and in experiment [2] was “inactive” each time.

`COC(=O)C1=C[C@@H](O)[C@@H](O)[C@H](O[C@@H]2O[C@H](COC(=O)/C=C/c3ccccc3)[C@@H](O)[C@H](O)[C@H]2O)C1`: the Potency result in experiment [1] and in experiment [2] was “inactive” throughout.

`Nc1c(Br)cc(Br)cc1CNC1CCC(O)CC1` (stereo unspecified): the Potency entry in experiment [1] and in experiment [2] was “inactive” throughout.

With `CC(C)(C)c1cc(CN2CCN(CC(O)c3ccc(Cl)cc3)CC2)cc(C(C)(C)C)c1O` (stereo unspecified), the Potency entry in experiment [1] and in experiment [2] was “inactive” in each case.

For `Cc1onc(-c2ccccc2)c1C(=O)N[C@@H]1C(=O)N2[C@@H]1SC(C)(C)[C@@H]2C(=O)O`, the Potency entry in experiment [1] and in experiment [2] was “inactive” throughout.

Take `CC(C)=CCCC1(C)Oc2cc3c(c4c2C2C(O4)C(C)(O)CCC21)CN(C(CCC(=O)O)C(=O)O)C3=O` (stereo unspecified): the Potency result in experiment [1] and in experiment [2] was “inactive” throughout.

Consider `CCC[C@@H]1C[C@@H](C(=O)N[C@@H]([C@H]2O[C@H](SC)[C@H](OP(=O)(O)O)[C@@H](O)[C@H]2O)[C@H](C)Cl)N(C)C1`, for which the Potency result in experiment [1] and in experiment [2] was “inactive” in each case.

Turning to `CC1(C)CC[C@]2(C(=O)O)CC[C@]3(C)C(=CCC4[C@@]5(C)C[C@H](O)[C@H](O[C@@H]6OC[C@H](O)[C@H](O)[C@H]6O)[C@@](C)(CO)C5CC[C@]43C)[C@@H]2C1` (stereo partly specified), the Potency entry in experiment [1] and in experiment [2] was “inactive” in each case.

For `C[C@@H]1O[C@@H](O[C@H]2[C@H](OC(=O)C34CCC5(C)C(=CCC6C7(C)CC(O)C(O[C@@H]8O[C@H](C(=O)O)[C@@H](O)[C@H](O)[C@H]8O)C(C)(C(=O)O)C7CCC65C)C3CC(C)(C)CC4O)O[C@H](C)[C@@H](O)[C@@H]2O)[C@H](O)[C@@H](O[C@@H]2OC[C@](O)(CO)[C@H]2O[C@@H]2O[C@H](CO)[C@@H](O)[C@H](O)[C@H]2O)[C@H]1O` (stereo partly specified), the activity change, negative = inhibition in experiment [1] was 4.07% [at 19.1 µM]; in experiment [2], -17.8% [at 10.7 µM].

As to `Cc1cc(O)c(C(C)C)cc1O[C@@H]1O[C@H](CO)[C@@H](O)[C@H](O)[C@H]1O`, the Potency result in experiment [1] and in experiment [2] was “inactive” in each case.

Take `CC1CCC2C(C)(C)C(O)CCC2(C)C12Cc1c(O)cc3c(c1O2)CN(C(CCC(N)=O)C(=O)O)C3=O` (stereo unspecified): the Potency entry in experiment [1] and in experiment [2] was “inactive” each time.

For `C[C@@H]1O[C@@H](O[C@H]2[C@H](OC(=O)[C@]34CCC(C)(C)C[C@H]3C3=CCC5[C@@]6(C)CC[C@H](O[C@@H]7O[C@H](CO[C@@H]8OC[C@H](O)[C@H](O)[C@H]8O)[C@@H](O)[C@H](O)[C@H]7O)C(C)(C)C6CC[C@@]5(C)[C@]3(C)C[C@H]4O)OC[C@@H](O)[C@@H]2O)[C@H](O)[C@H](O)[C@H]1O[C@@H]1OC[C@H](O)[C@H](O[C@@H]2OC[C@@H](O)[C@H](O)[C@H]2O)[C@H]1O` (stereo partly specified), the activity change, negative = inhibition is -11.8% [at 19.1 µM] in experiment [1] and -14.5% [at 10.7 µM] in experiment [2].

As to `CC1=CC(=O)C2C(C)(C)CC(O)CC2(C)C1CO` (stereo unspecified), the Potency result in experiment [1] and in experiment [2] was “inactive” in each case.

Turning to `CC1(C)CCC2(C(=O)OC3OC(COC4OC(CO)C(O)C(O)C4O)C(O)C(O)C3O)CCC3(C)C(=CCC4C5(C)CCC(O)C(C)(C(=O)O)C5CCC43C)C2C1O` (stereo unspecified), the Potency entry in experiment [1] and in experiment [2] was “inactive” throughout.

Regarding `CC(=O)N[C@@H](CC(C)C)C(=O)N[C@@H](CCC(=O)O)C(=O)N[C@@H](CCC(=O)O)C(=O)N[C@@H](CC(=O)O)C(=O)Nc1ccc2c(C(F)(F)F)cc(=O)oc2c1` (Ac-LEED-{AFC}), the Potency entry in experiment [1] and in experiment [2] was “inactive” in each case.
